Screening results from PubChem BioAssay.
JMJD2A Tudor inh = JMJD2A Tudor domain (human) inhibition; AID 504339; 390,000 compounds, 4.4% hits; AlphaScreen JMJD2A-Tudor / H3K4me3 peptide binding; O75164; Potency, µM (top dose mostly 114 µM), without a hit: at the highest dose activity change, negative = inhibition, hits mostly inhibitors; note: % is set by controls: 0 for no effect and ±100 for the full control effect; nearly all actives have a fitted effect of over 50% in size
PLK1 PBD block = inhibitors of human PLK1 polo-box domain binding; Plk1 PBD binding of FITC phosphopeptide, fluorescence polarization; Potency, µM, for inactives: max response, negative = inhibition, most hits filed as inhibitors; 360,000 compounds, 2.8% hits; AID 720504; note: series mostly up to about 57 µM; % is set by controls: 0 for no effect and ±100 for the full control effect; nearly all actives have a fitted effect of over 65% in size
HP1b binding inh = blocks HP1-beta chromodomain binding to methylated histone tails. P83916. AlphaScreen HP1-beta / biotin-H3K9me3 peptide binding. 390,000 compounds, 0.56% hits. Potency, µM (titrated, usually from 114 µM), inactives show at the top dose activity change, negative = inhibition, actives largely listed as inhibitors; note: nearly all actives have a fitted effect of over 70% in size
Target sequence (P83916 whole entry, looked up): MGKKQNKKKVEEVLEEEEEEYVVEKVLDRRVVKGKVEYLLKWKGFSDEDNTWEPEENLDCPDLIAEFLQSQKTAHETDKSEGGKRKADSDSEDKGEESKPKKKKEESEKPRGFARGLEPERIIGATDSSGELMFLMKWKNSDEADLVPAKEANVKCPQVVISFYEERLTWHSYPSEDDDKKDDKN
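AlphaScreen: HP1-beta (50 nM) preformed 30 min with biotin-H3(1-18)K9me3 peptide (50 nM) in PBS pH 7.4, 0.01% Tween-20. Compound added for 30 min at RT, then streptavidin donor/nickel chelate acceptor beads (10 ug/mL) for 30 min.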
BAZ2B inh = blocks human BAZ2B. Q9UIF8. AlphaScreen BAZ2B-H3K14Ac peptide displacement. Potency, µM (highest dose often 114 µM), without a hit: at the highest dose activity change, negative = inhibition, usual class: inhibitors. 360,000 compounds, 4.4% hits; note: % is set by controls: 0 for no effect and ±100 for the full control effect; nearly all actives have a fitted effect of over 60% in size
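In this displacement format the biotinylated H3(5-23) peptide acetylated at Lys14 serves as ligand at 50 nM, with BAZ2B at 50 nM in PBS pH 7.4 containing 0.01% Tween-20. Donor and acceptor beads are 10 ug/mL final.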
Sfp inh = blocks B. subtilis Sfp PPTase activity | Q9F4F7 | Potency, µM, for the others: largest response in the series, negative = inhibition, most hits filed as inhibitors | Biochemical Sfp PPTase activity, qHTS | 310,000 compounds, 3.5% hits;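 note: the enzyme is Sfp with the accession as filed and its product quenches rhodamine fluorescence; 0% = enzyme reaction without inhibitor and -100% = no enzyme wells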
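Step 1, compound plus 15 nM Sfp-PPTase, 15 min, room temperature. Step 2, add rhodamine-CoA (5 uM) and BHQ-2-YbbR (12.5 uM). Step 3, read 525/598 nm fluorescence at 0 and 30 min.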
G9a block = inhibitors of human histone lysine methyltransferase G9a; Q96KQ7; G9a H3K9 monomethylation, AlphaScreen, 2 h; Potency, µM (titrated, usually from 102 µM), without a hit: top-dose activity, negative = inhibition, usual class: inhibitors; 350,000 compounds, 8.8% hits; note: % is set by controls: 0 for no effect and ±100 for the full control effect; nearly all actives have a fitted effect of over 75% in size
Target sequence (Q96KQ7 913-1193 limits assumed): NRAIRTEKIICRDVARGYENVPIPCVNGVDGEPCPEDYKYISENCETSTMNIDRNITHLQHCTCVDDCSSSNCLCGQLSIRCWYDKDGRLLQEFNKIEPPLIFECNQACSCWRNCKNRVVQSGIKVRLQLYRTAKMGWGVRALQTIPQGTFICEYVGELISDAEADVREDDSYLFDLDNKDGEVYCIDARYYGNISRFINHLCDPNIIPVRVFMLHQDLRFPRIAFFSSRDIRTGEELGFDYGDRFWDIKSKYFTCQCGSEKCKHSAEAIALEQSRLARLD
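Chemiluminescent proximity detection of H3K9 monomethylation, read after 10 min bead incubation in the dark. Reaction: 20 nM G9a, 500 nM biotin-H3K9 peptide, 20 uM SAM cofactor, 2 h, room temperature, following 15 min enzyme-compound preincubation.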
* = called active by the depositor; ! = not active in a repeat; [ ] = remark or other dose. Compounds with a hit are over-represented: about 12% of the library has one in this group of screens. Calls come from the whole dose curve; as a rule, active = well fitted curve in the direction sought with a large enough effect; inconclusive = small, poorly fitted or top-dose-only effect, or another doubt; inactive = no such curve, though single readings can be large; an effect the other way counts as inactive or inconclusive. Potency is the fitted concentration of half-maximal effect.

Cc1cc(NC2CCCCC2)nc(-n2nc(C)cc2C)n1 was read as G9a block 38%[59 µM].
Screening O=C(/C=C/c1ccc([N+](=O)[O-])cc1)c1ccccc(=O)c1O returned JMJD2A Tudor inh inconclusive, PLK1 PBD block -30% and HP1b binding inh inconclusive.
For COC(=O)[C@@H]1C[C@H]1[C@@H](NC(=O)c1cccnc1)c1ccccc1 the results were Sfp inh 10%.
C=CCn1c(-c2ccc(S(=O)(=O)N3CCOCC3)cc2)csc1=Nc1ccccc1 was read as JMJD2A Tudor inh inconclusive, PLK1 PBD block -13%, HP1b binding inh -11%, BAZ2B inh 6.3µM*, Sfp inh -25% and G9a block 7%[0.501 µM].
Screening O=C(Nc1ccc2nc3n(c(=O)c2c1)CCCC3)c1cncc(Br)c1 returned JMJD2A Tudor inh -22%, PLK1 PBD block -8% and HP1b binding inh 28%.
For Cc1c(N(C)S(=O)(=O)c2cccc(C(=O)NCC3CCCO3)c2)c(=O)n(-c2ccccc2)n1C (centres undefined) the results were JMJD2A Tudor inh 1%, PLK1 PBD block -8%, HP1b binding inh 13%, BAZ2B inh 20% and G9a block -8%[0.501 µM].
Screening CCC(=O)NC(c1ccc(N(C)C)cc1)c1c(O)ccc2ccccc12 (centres undefined) returned JMJD2A Tudor inh 50µM*, PLK1 PBD block -17%, HP1b binding inh inconclusive, BAZ2B inh 28µM*, Sfp inh 2% and G9a block 10µM*.
For Cc1ccccc1N1C(=O)C(Cl)=C(N2CCCCCC2)C1=O the results were JMJD2A Tudor inh 85%, PLK1 PBD block -1%, HP1b binding inh 279%, BAZ2B inh 127%, Sfp inh -26% and G9a block 134%.
`CCc1ccc(/C=C2/C(=O)N(C)C(=S)N2CC(=O)OC)s1` gave JMJD2A Tudor inh -20%, PLK1 PBD block inconclusive, HP1b binding inh 21%, BAZ2B inh -22%, Sfp inh -19% and G9a block 35µM*.
`CCOC(=O)C1C(=O)NC(SCC(=O)Nc2nccs2)=C(C#N)C1c1ccccc1OCC` (centres undefined) gave JMJD2A Tudor inh 56µM*, PLK1 PBD block 2.7µM*, HP1b binding inh inconclusive, BAZ2B inh -35%, Sfp inh 14µM* and G9a block 1.6µM*.
`O=C(c1cccc(Cl)c1)N1CCN(Cc2c[nH]c3ccccc23)CC1` gave JMJD2A Tudor inh 3.5µM*, PLK1 PBD block -5%, HP1b binding inh 0%, BAZ2B inh 4%, Sfp inh 15% and G9a block 7%.
For CCCS(=O)(=O)C/C(N)=N/OC(=O)c1ccccc1Cl the results were JMJD2A Tudor inh -9%, PLK1 PBD block -16%, HP1b binding inh 10%, BAZ2B inh -32%, Sfp inh -18% and G9a block 40µM*.
`CC(C)/C=N/NC(=O)c1ccc(Cl)cc1` gave JMJD2A Tudor inh inconclusive, PLK1 PBD block 27µM*, HP1b binding inh 19%, BAZ2B inh 3%, Sfp inh -4% and G9a block 6%[59 µM].
For CCN1C(=O)/C(=C2/Sc3ccccc3N2CC)SC1=S the results were JMJD2A Tudor inh -4%, PLK1 PBD block -9%, HP1b binding inh 31%, BAZ2B inh -8% and Sfp inh -4%.
`OC1CN=C2CCCc3c2n(c2ccc(Cl)cc32)C1` (centres undefined) gave JMJD2A Tudor inh -31%, PLK1 PBD block -29%, HP1b binding inh 24%, BAZ2B inh -37%, Sfp inh -10% and G9a block inconclusive.
For COc1cc2ccccc2cc1C(=O)N(CCN(C)C)c1nc2c(OC)ccc(OC)c2s1 the results were JMJD2A Tudor inh 40µM*, PLK1 PBD block inconclusive, HP1b binding inh inconclusive, BAZ2B inh inconclusive, Sfp inh -25% and G9a block 45µM*.
For CO[C@H]1COC(=O)C/C=C\[C@H](C)[C@@H](OC)COC(=O)[C@H](Cc2ccccc2)NC(=O)C/C=C\[C@@H]1C the results were Sfp inh 6%.
For CN(C)c1ccc(NC(=O)Nc2ccc3c(c2)c(=O)n(C)n3-c2ccccc2)cc1 the results were PLK1 PBD block -8%.
For CCC(C)[C@H](N)c1nnc(SCc2ccc(Cl)c(Cl)c2)o1 (some centres undefined) the results were JMJD2A Tudor inh 3%, HP1b binding inh 61%, BAZ2B inh inconclusive and G9a block 8.9µM*.
O=C(c1cc(-c2ccc(Br)cc2)on1)N1CCc2ccccc2C1 was read as JMJD2A Tudor inh 50µM*, PLK1 PBD block 34µM*, HP1b binding inh 8%, BAZ2B inh 2%, Sfp inh 11% and G9a block -2%.
For C[C@H](NC(=O)C1CC(=O)N(c2ccc3c(c2)OCCO3)C1)C(=O)NC1CCCC1 (some centres undefined) the results were JMJD2A Tudor inh -5%, PLK1 PBD block 5%, HP1b binding inh 46%, BAZ2B inh -11%, Sfp inh 12% and G9a block 2%.
COc1cc(C(=O)N(CCCN(C)C)c2nc3c(OC)cccc3s2)cc(OC)c1OC was read as JMJD2A Tudor inh -26%, HP1b binding inh 12%, BAZ2B inh -12% and G9a block -9%[59 µM].
Screening Cc1ccc(-c2nc(CS(=O)CC(=O)N3CCN(c4ccc(F)cc4)CC3)c(C)o2)cc1 (centres undefined) returned JMJD2A Tudor inh inconclusive, PLK1 PBD block -4%, HP1b binding inh 47%, BAZ2B inh 28µM*!, Sfp inh 4% and G9a block 14µM*!.
`CC1(C)CC(=O)c2cc(-c3nc(-c4ccc(F)cc4)cs3)c(=O)[nH]c2C1` gave JMJD2A Tudor inh inconclusive, HP1b binding inh 34%, BAZ2B inh 71µM* and G9a block 1.3µM*.
For Cc1ccccc1NC(=O)CSc1nc(=O)n(CCN2CCOCC2)c2c1CCC2 the results were JMJD2A Tudor inh -8%, HP1b binding inh 25%, BAZ2B inh -7% and G9a block -4%[59 µM].
